Laboratory results taken from PubChem BioAssay (EPA / NIEHS).
Values joined by “and” are separate entries in the source; they are usually repeats but may differ in a detail not shown here. Equal entries are not always repeated. Active and inactive are the calls of the source. Rule for the calls: active = hit-call score of the fitted dose curve at least 0.9, where 1 is the maximum; inactive = score below 0.9.

read-out: Plasminogen activator inhibitor-1 (PAI1), SERPINE1 (gene 5054); assay: BSK_hDFCGF_PAI1: BioMAP Diversity Plus: hDFCGF Assay for Plasminogen activator inhibitor-1 (PAI1) Biomarker Activity (AID 2283066); conditions: primary human foreskin fibroblasts; actives raise or lower the signal
Description: BSK_hDFCGF is a cell-based, multiplexed-readout assay that uses foreskin fibroblast, a human skin primary cell, with measurements taken at 24 hours after chemical dosing in a 96-well plate.BSK_hDFCGF_PAI1 is an assay component measured in the BSK_hDFCGF assay. It measures PAI-1 antibody related to regulation of gene expression using ELISA technology.Data from the assay component BSK_hDFCGF_PAI1 was analyzed into 1 assay endpoint. This assay endpoint, BSK_hDFCGF_PAI1, was analyzed with bidirectional fitting relative to DMSO as the negative control and baseline of activity. Using a type of binding reporter, gain or loss-of-signal activity can be used to understand changes in the signaling as they relate to the gene SERPINE1. Furthermore, this assay endpoint can be referred to as a primary readout, because this assay has produced multiple assay endpoints where this one serves a signaling function. To generalize the intended target to other relatable targets, this assay endpoint is annotated to the cytokine intended target family, where the subfamily is plasmogen activator inhibitor.
The levels of cell surface (or secreted, indicated by the prefix "s") biomarker endpoints were measured by ELISA. Overt cytotoxicity to cells in confluent adherent cultures (all systems other than the BT system) was assessed by measuring total protein levels using sulforhodamine B (SRB) staining in parallel cultures at the time of biomarker measurements, indicated as SRB endpoints. For proliferation assays for adherent cell types, individual cell types are cultured at sub-confluence and relative cell numbers quantified by SRB staining at time points optimized for each system (48 h: 3C and CASM3C systems; 72 h: BT and HDF3CGF systems; 96 h: SAg system). SRB was performed by staining cells with 0.1% SRB after fixation with 10% TCA and reading wells at 560 nm.Viability and proliferation of PBMC (T cells) was quantified by Alamar Blue reduction for the SAg and BT systems. For PBMC viability (referred to as PBMC Cytotoxicity within the assay endpoint names), cells were plated (75,000/well in a 96-well plate) and then chemical samples added for 1 h before addition of activators, SEB and TSST-1 (20 ng/mL final concentration each). Cells were incubated for 90 h. Then, Alamar Blue (20 uL/well) (Invitrogen, Cat DAL1100) was added for 6 h, and the plates were read with a fluorescence microplate reader at 546/580 nm (excitation/emission). For PBMC proliferation, cells were plated and activated as above but incubated for only 16 h prior to addition of Alamar Blue. Plates were read after 6 h.

| Compound | AC50 | outcome |
| --- | --- | --- |
| CC(=O)[O][Hg][c]1ccccc1 | 0.183 µM (active) |  |
| CCCCCCCCc1ccc(O)cc1 | 14 µM (active) |  |
| CC(=O)C(Cl)C(=O)N(C)C (stereo not given) |  | inactive |
| CCOP(=S)(OCC)SCSP(=S)(OCC)OCC |  | inactive |
| O=S(=O)(c1ccc(Cl)cc1)c1ccc(Cl)cc1 |  | inactive |
| Cc1ccccc1N |  | inactive |
| O=C(O)CCC(F)(C(F)(F)F)C(F)(F)F |  | inactive |
| COc1cc(OC)nc(NC(=O)NS(=O)(=O)c2ncccc2C(=O)N(C)C)n1 |  | inactive |
| OCc1ccco1 |  | inactive |
| CC(C)CCCCCCOC(=O)c1ccccc1C(=O)OCCCCCCC(C)C |  | inactive |
| O=c1[nH]c(=O)[nH]c(=O)[nH]1 |  | inactive |
| ClC1(Cl)C2(Cl)C3(Cl)C4(Cl)C(Cl)(Cl)C5(Cl)C3(Cl)C1(Cl)C5(Cl)C24Cl (stereo not given) |  | inactive |
| CC(C)c1ccc(CO)cc1 |  | inactive |
| C(=NC1CCCCC1)=NC1CCCCC1 | 20 µM (active) |  |
| CCC(C)(C)c1ccc(O)c(C(C)(C)CC)c1 | 7.87 µM (active) |  |
| Cn1sc(Cl)cc1=O | 35.2 µM (active) |  |
| Nc1cccc2ccccc12 | 20 µM (active) |  |
| CC(C)(C)c1cc(O)ccc1O | 5.24 µM (active) |  |
| COP(=S)(OC)Oc1ccc(Sc2ccc(OP(=S)(OC)OC)cc2)cc1 | 0.382 µM (active) |  |
| CC12CC1(C)C(=O)N(c1cc(Cl)cc(Cl)c1)C2=O (stereo not given) |  | inactive |

| Compound | AC50 | outcome |
| --- | --- | --- |
| CCOP(=S)(OCC)Oc1nc(Cl)c(Cl)cc1Cl | 13.3 µM (active) |  |
| COP(=S)(OC)Oc1cc(Cl)c(Cl)cc1Cl |  | inactive |
| ClC(Cl)=C(Cl)C(Cl)=C(Cl)Cl | 0.435 µM (active) |  |
| C=CC(=O)OCCCCCC(C)C |  | inactive |
| CN(C)N=O |  | inactive |
| ClC1=C(Cl)[C@]2(Cl)[C@H]3[C@H]([C@H]4C=C[C@H]3C4)[C@@]1(Cl)C2(Cl)Cl | 1.16 µM (active) |  |
| BrCCBr |  | inactive |
| CCC(=O)C(CC(C)N(C)C)(c1ccccc1)c1ccccc1 (stereo not given) |  | inactive |
| COC[C@H](C)N(C(=O)CCl)c1c(C)csc1C |  | inactive |
| O=[N+]([O-])c1ccc(O)c([N+](=O)[O-])c1 |  | inactive |
| CC(C)(c1ccccc1)c1ccc(O)c(C(C)(C)c2ccccc2)c1 | 3.74 µM (active) |  |
| ClCC(Cl)CCl |  | inactive |
| CC(C)(C)CC(C)(C)c1ccc(O)cc1 | 8.03 µM (active) |  |
| O=C(O)C(F)(F)C(F)(F)C(F)(F)C(F)(F)C(F)(F)C(F)(F)F |  | inactive |
| Oc1cccc2cccnc12 | 0.331 µM (active) |  |
| CCOP(=S)(OCC)Oc1ccc(S(C)=O)cc1 (stereo not given) |  | inactive |
| Oc1ccc(-c2ccccc2)cc1 |  | inactive |
| O=C(O)C(F)(F)C(F)(F)C(F)(F)C(F)(F)C(F)(F)C(F)(F)C(F)(F)C(F)(F)C(F)(F)C(F)(F)F | 10.7 µM (active) and 5.61 µM (active) and 5.09 µM (active) |  |
| CC(=O)OC(c1ccccc1)C(Cl)(Cl)Cl (stereo not given) |  | inactive |
| O=C1C2(Cl)C3(Cl)C4(Cl)C(Cl)(Cl)C5(Cl)C3(Cl)C1(Cl)C5(Cl)C24Cl (stereo not given) | 8.81 µM (active) |  |
